Rows were chosen to be rich in hits. Some 1.7% of all compounds tested hit in one or more screens of this group.
GLP1R ag: agonists of human GLP-1 receptor | P43220 | HEK293 GLP-1R CRE-luciferase, luminescence, 4-6 h; cells express a hypersensitive GLP-1R form | Potency, µM (series often up to 45.6 µM), for the others: at the highest dose activation, actives largely listed as activators | hit rate 0.007% among 380,000 | AID 624172; note: % of control where 0% means no effect
HEK293 tox: cytotoxicity in counter-screen for GLP-1R inverse agonists. Potency, µM (doses to about 38.3 µM), without a hit: at the highest dose activity change, negative = inhibition, hits mostly inhibitors. hit rate 0.13% among 410,000. HEK293 cAMP-luciferase reporter cells, luminescence, 24 h;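 note: loss of luciferase light is scored as toxicity; % is set by controls: 0 for no effect and ±100 for the full control effect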
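Luminescence readout: signal drop marks cytotoxicity. Plated cells grew 12 h at 37 °C, 5% CO2, received 23 nL compound for 24 h, then got luciferase reagent, read after 12 min at RT.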
PTHR1 ag: PTHR1 (human) receptor agonism; Q03431; HEK293 GP2 PTHR1 cells, GloSensor cAMP luminescence, 1 h; Potency, µM (top dose mostly 115 µM), inactives show at the highest dose activation, actives largely listed as activators; hit rate 0.075% among 410,000; AID 743266; note: nearly all actives have a fitted effect of over 55% in size
Target sequence (Q03431 whole entry, looked up): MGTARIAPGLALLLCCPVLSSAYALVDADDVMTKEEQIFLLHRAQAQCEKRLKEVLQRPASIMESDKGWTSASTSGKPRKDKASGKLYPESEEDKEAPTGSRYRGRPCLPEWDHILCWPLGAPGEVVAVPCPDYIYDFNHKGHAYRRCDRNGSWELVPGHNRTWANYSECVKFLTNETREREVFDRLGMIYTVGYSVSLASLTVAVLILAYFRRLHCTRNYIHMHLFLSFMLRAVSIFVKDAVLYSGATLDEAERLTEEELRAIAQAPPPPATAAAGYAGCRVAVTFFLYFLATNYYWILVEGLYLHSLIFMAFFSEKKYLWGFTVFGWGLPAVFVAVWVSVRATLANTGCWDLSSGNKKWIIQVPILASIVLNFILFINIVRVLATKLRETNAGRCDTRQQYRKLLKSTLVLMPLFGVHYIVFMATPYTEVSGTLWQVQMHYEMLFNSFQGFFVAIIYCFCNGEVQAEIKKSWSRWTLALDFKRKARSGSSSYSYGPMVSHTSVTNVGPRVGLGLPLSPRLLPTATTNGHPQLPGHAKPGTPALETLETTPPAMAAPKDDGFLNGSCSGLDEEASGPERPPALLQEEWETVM
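HEK-293-derived GP2 cells expressing PTHR1 and a GloSensor cAMP reporter, 3,000/well, plated overnight, given luciferin plus IBMX (each 0.5 mM as added) for 1 h at 37 °C, then compound for 1 h at 37 °C. Luminescence was read after 15 min at room temperature.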
GLP1R inv ag: inverse agonists of human GLP-1 receptor. P43220. HEK293 GLP-1R CRE-luciferase, luminescence, 24 h; GLP-1R form is constitutively active. Potency, µM (series often up to 38.3 µM), for inactives: at the highest dose activity change, negative = inhibition, actives largely listed as inhibitors. hit rate 1.6% among 410,000. AID 624417; note: % is set by controls: 0 for no effect and ±100 for the full control effect; nearly all actives have a fitted effect of over 55% in size
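Luminescence readout: a drop in cAMP-driven luciferase signal flags inverse agonism at a constitutively active GLP-1R stably expressed in HEK293. Compound exposure lasted 24 hr at 37 deg C, 5% CO2.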
An asterisk follows results filed as active; i = inactive; ? = inconclusive; nt = no result given; [ ] = another dose, or the depositor's remark. Calls come from the whole dose curve; as a rule, active = well fitted curve in the direction sought with a large enough effect; inconclusive = small, poorly fitted or top-dose-only effect, or another doubt; inactive = no such curve, though single readings can be large; an effect the other way counts as inactive or inconclusive. Potency is the fitted concentration of half-maximal effect.

SMILES | GLP1R ag | HEK293 tox | PTHR1 ag | GLP1R inv ag
COc1ccc2c(C(=S)N(C)CC(=O)O)cccc2c1C(F)(F)F | -4.0% | nt | nt | nt
NC(=S)N=Nc1c(O)n(CC(=O)Nc2ccccc2)c2ccccc12 | -3.5% | ? | i | -6.2%
CCN(CC)c1ccc(C(=O)N2CCC(c3c[nH]c4ccccc34)(c3c[nH]c4ccccc34)CC2)cc1 | nt | 2.3% | -10.1% | ?
CCN(CC)CCCNC(=O)c1ccc2c(c1)NC(=O)C(CS(=O)(=O)Cc1cccc(Br)c1)N2 (configuration not stated) | nt | -2.4% | 15.8µM* | -7.4%
O=C(O)c1sccc1SCc1ccc(Cl)c(Cl)c1 | 8.3% | 2.6% | -0.5%[57.5 µM] | 0.4%
CCC1CCCCN1S(=O)(=O)c1cc(C(=O)Nc2ccc(C)c(F)c2)ccc1F (configuration not stated) | nt | -7.8% | -33.7% | 10µM*
COc1ccccc1N1CCN(c2ccc(=O)n(CC(=O)O)n2)CC1 | -1.3% | -7.0% | i | 5.8%
CN1CCN(c2ccc(Cl)cc2NC(=O)c2ccc(=O)n(C)n2)CC1 | -2.9% | 3.1% | -19.8% | 10µM*
CCCCOc1ccc(CSC2=NCCN2)cc1[N+](=O)[O-] | -5.6% | ? | -49.6% | 10µM*
CN(C)CCCNc1oc(-c2ccc(Cl)cc2)nc1C#N | -10.9% | -8.1% | -8.1%[57.5 µM] | 5.01µM*
CCOC(=O)c1c(CN2CCN(CCO)CC2)n(-c2ccccc2)c2cc(Br)c(O)cc12 | 15.7% | ? | i | 2.24µM*
CCCCC(=NCCc1c(C)[nH]c2ccccc12)C1=C(O)CC(c2ccccc2)CC1=O (configuration not stated) | -2.3% | ? | -11.1% | ?
CCN(CC)C(=O)C1CCCc2c1[nH]c1ccc(Cl)cc21 (configuration not stated) | -7.2% | -16.1% | -14.4% | 4.47µM*
Cc1cc(C)cc(Nc2nc3ccccc3n3cnnc23)c1 | nt | -17.2% | ? | 32.4%
CC1Cc2cc(S(=O)(=O)NCCc3ccccc3)ccc2N1C(=O)C1CCC1 (configuration not stated) | nt | 1.2% | -52.2% | -33.9%
COc1cc(C)ccc1OCc1cc(C(=O)NC(c2ccccn2)C(F)(F)F)no1 (configuration not stated) | 5.8% | 3.8% | -54.4% | 12.6µM*
CCOc1ccc(-c2cn3c(n2)sc2cc(C(=O)NCCc4ccc(OC)cc4OC)ccc23)cc1 | nt | -0.8% | 17.8% | -4.6%
CC(C)=CCC(C)(C)CNC(=O)NC1CCCCC1 | -2.7% | -0.8% | i | 10µM*
O=C(NNc1ccccc1Br)C(O)(c1cccc(C(F)(F)F)c1)c1cccc(C(F)(F)F)c1 | -31.7% | ? | -12.2% | 3.16µM*
O=C(Nc1ccccc1)C1C2CCC3C(CCC21)C3(Cl)Cl (configuration not stated) | -4.0% | -16.0% | -10.0%[57.5 µM] | 6.31µM*
CCN1C(=O)C(CC(=O)Nc2ccc(Br)cc2)N(CCCc2ccccc2)C1=S (configuration not stated) | -10.3% | ? | -36.0%[57.5 µM] | 2µM*
COc1ccc(-c2nc(C(=O)NCC3CCCO3)cc3c2[nH]c2ccccc23)cc1 (configuration not stated) | -4.6% | ? | i | 10µM*
COCCN(C(=O)COC(=O)CCSc1ccc(F)cc1)c1c(N)n(Cc2ccccc2)c(=O)[nH]c1=O | 0.3% | 8.5% | i | 4.4%
COc1ccc([C@H]2/C=C\CN(C(=O)C3CCCC3)[C@@H](C)C(=O)N2Cc2ccc(F)cc2)cc1 | 0.6% | -14.9% | i | ?
COc1ccc(CCNC(=O)CSc2nc3ccccc3nc2Cc2ccc(C)cc2)cc1OC | nt | -24.5% | i | -77.8%
SMILES | GLP1R ag | HEK293 tox | PTHR1 ag | GLP1R inv ag
Cc1ccc(NS(=O)(=O)c2c(C)nc3sccn3c2=O)c(Cl)c1 | nt | 21.6% | 8.4% | 6.2%
CN1CCN(NC(=O)COc2cccc(C(F)(F)F)c2)CC1 | -0.4% | 1.7% | 6.3% | -10.8%
Cc1ccc(C(O)(c2ccccc2)c2ccccc2C(C)N(C)C)c(C)c1 (configuration not stated) | -7.1% | ? | -29.3% | 10µM*
O=C(CN(C(=O)c1ccccc1Cl)C1CCCCC1)Nc1ccc(Cl)c([N+](=O)[O-])c1 | -14.0% | -18.3% | -0.5% | 3.98µM*
CCOC(=O)c1c(C)n(C)c2ccc(O)c(CN(CC)CC)c12 | -8.3% | -18.1% | -41.4% | 6.8%
Cc1ccc2occ(CC(=O)Nc3ccc(S(=O)(=O)N4CCCC(C)C4)cc3)c2c1 (configuration not stated) | nt | 0.0% | -26.1% | 11.2µM*
COc1ccc(-c2cc(C(=O)NCc3ccc(F)cc3)c3c(-c4ccc(F)cc4)[nH]nc3n2)cc1OC | nt | 1.5% | -36.4% | 1.9%
